Screens (PubChem)
Hits are enriched below; roughly 2.4% of the tested compounds scored in any of these assays.
D2 antag = D2 dopamine receptor (human) antagonism; AID 485344; inhibition, % at 10 µM; P14416; actives 2% (n = 340,000); HEK293 TREx D2 cells, calcium flux, dopamine EC80; in the data active = inhibition above about 30%; inactive = below that, where a call was filed; note: 0% is about no effect
Target sequence (P14416 whole entry, looked up): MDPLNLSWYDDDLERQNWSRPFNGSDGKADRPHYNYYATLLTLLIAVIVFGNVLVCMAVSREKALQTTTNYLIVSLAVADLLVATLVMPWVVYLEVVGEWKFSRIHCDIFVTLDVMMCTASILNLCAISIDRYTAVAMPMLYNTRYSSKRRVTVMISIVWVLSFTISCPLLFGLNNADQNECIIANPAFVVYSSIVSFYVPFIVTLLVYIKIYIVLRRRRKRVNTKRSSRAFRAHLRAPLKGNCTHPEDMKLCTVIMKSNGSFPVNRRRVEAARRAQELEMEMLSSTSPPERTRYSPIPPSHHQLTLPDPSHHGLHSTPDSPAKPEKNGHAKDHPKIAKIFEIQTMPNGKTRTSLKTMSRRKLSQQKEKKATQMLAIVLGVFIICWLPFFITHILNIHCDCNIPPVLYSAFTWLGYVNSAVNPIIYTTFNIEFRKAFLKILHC
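Dopamine at EC80 is the agonist stimulus; test compounds precede it by 180 s. Calcium flux read kinetically in a force-coupled, inducible HEK293 T-REx D2 cell line.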
D2 PAM-1 = positive allosteric modulators of human D2 dopamine receptor; potentiation, % at 10 µM; P14416; HEK293 T-REx D2, calcium flux, EC20 dopamine potentiation; actives 0.34% (n = 340,000);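 active = potentiation over 3 SD above the plate norm, cut at about 30% in these data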; note: 0% is about no effect
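Tetracycline-induced HEK293 T-REx cells force-coupled to calcium signalling expressed D2; compounds were pin-added after a 10 s baseline, read kinetically 180 s, then an EC20 dopamine challenge followed with a further 180 s calcium read.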
D2 PAM-2 = human D2 receptor positive allosteric modulation. potentiation, % (concentration not given with the values). P14416. actives 0.23% (n = 360,000). DiscoveRx D2 beta-arrestin cells, luminescence, 90 min; 100% = 57 uM dopamine signal. AID 624464; in the data active = potentiation above about 50%
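PathHunter D2 cells, attached overnight at 37 deg C, received compound in DMSO plus dopamine at EC20 (50 nM final) for 90 min at 37 deg C. Beta-arrestin recruitment was read as luminescence after 1 h with detection reagent at ambient temperature.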
D2 ag-1 = agonists of human D2 dopamine receptor. P14416. HEK293 T-REx D2 cells, calcium flux agonist mode. activation, % at 2 µM. actives 0.53% (n = 340,000);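 active = activation over 3 SD above normal in the single-dose calcium agonist read, cut at about 30% in these data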; note: 0% is about no effect
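Calcium-flux readout, 1 cycle/sec over 180 s following compound pin transfer, in inducible HEK293 Trex D2 cells (force-coupled); dopamine controls included. Positive calcium responses during this window marked compounds as potential agonists.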
D2 ag-2 = activates the human D2 dopamine receptor. actives 0.084% (n = 360,000). P14416. activation, % (no concentration beside the values). DiscoveRx PathHunter D2 beta-arrestin, luminescence, 90 min; 100% = 57 uM dopamine signal; in the data active = activation above about 40%
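Agonist mode: compounds alone added to overnight-plated D2 PathHunter cells for 90 min at 37 C, with 57 uM final dopamine (EC100) defining full response. Beta-arrestin recruitment detected by chemiluminescent reagent, read after 1 h at ambient temperature.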
Numbers without * were called inactive.

`CCCc1cc(=O)oc2cc(C)cc(OCC(=O)NC(Cc3c[nH]c4ccc(O)cc34)C(=O)O)c12` (stereo not given) gave D2 antag -24, D2 PAM-1 8, D2 PAM-2 -2, D2 ag-1 0 and D2 ag-2 -4.
CC(C)(C)c1ccc(S(=O)(=O)NC(=O)C2(C)CCN2C(=O)CC2CCCCC2)cc1 (stereo not given) was read as D2 PAM-2 -7 and D2 ag-2 -2.
CCC(c1nnnn1C1CCCC1)N1CCN(c2ccccc2F)CC1 (stereo not given) was read as D2 antag 4, D2 PAM-1 -14, D2 PAM-2 -6, D2 ag-1 -1 and D2 ag-2 0.
For COc1cccc(-c2cc3nc(Nc4ccc(OC)c(OC)c4)n(C)c(=O)c3s2)c1 the results were D2 PAM-2 -6 and D2 ag-2 7.
CC1CCCC(C)N1C(=O)Cn1cc(/C=C2/C(=O)Nc3ccccc32)c2ccccc21 (stereo not given) was read as D2 antag 32*, D2 PAM-1 -1, D2 PAM-2 -8, D2 ag-1 1 and D2 ag-2 -8.
`N#C/C(=C/c1ccc(N2CCCCC2)o1)C(=O)Nc1ccc(Cl)cc1` gave D2 antag 62*, D2 PAM-1 -29, D2 PAM-2 -14, D2 ag-1 110* and D2 ag-2 0.
`CCOc1cc(CNc2ncnc3nc[nH]c23)ccc1OC` gave D2 antag 38*, D2 PAM-1 -12, D2 PAM-2 -2, D2 ag-1 -1 and D2 ag-2 -4.
`CCCN(CC(=O)Nc1ccc(Cl)cc1Cl)C(=O)CC(NC(C)=O)c1ccccc1` (stereo not given) gave D2 antag -10, D2 PAM-1 0, D2 PAM-2 -48, D2 ag-1 0 and D2 ag-2 -4.
Screening CN(CC(=O)Nc1ccccc1Br)C(=O)CNC(=O)Cc1cccc2ccccc12 returned D2 antag -14, D2 PAM-1 -10, D2 PAM-2 7, D2 ag-1 0 and D2 ag-2 -4.
Screening CN(C)c1nc2n(c(=O)n1)CCS2 returned D2 antag 0, D2 PAM-1 16, D2 PAM-2 1, D2 ag-1 0 and D2 ag-2 0.
Screening C=CCc1c(C)nc2nc(SCC(=O)Nc3ccccc3CC)nn2c1C returned D2 PAM-1 -6 and D2 ag-1 0.
Screening CCOc1ccccc1NC(=O)CN1C(=O)COc2ccc(S(=O)(=O)N3CCOCC3)cc21 returned D2 antag 36*, D2 PAM-1 -2, D2 PAM-2 -16, D2 ag-1 0 and D2 ag-2 -2.
Cc1nnc(SCc2cnc(-c3ccc(C(C)C)cc3)s2)n1C was read as D2 antag 67*, D2 PAM-1 1, D2 PAM-2 3, D2 ag-1 -2 and D2 ag-2 -3.
For CC(C)CC(=O)Nc1ccc(C(=O)CN2CCN(c3ccc(O)cc3)CC2)cc1 the results were D2 antag 0, D2 PAM-1 31*, D2 PAM-2 5, D2 ag-1 0 and D2 ag-2 6.
O=S(=O)(NCCN1CCCC1)c1cccc2cccnc12 was read as D2 antag -10, D2 PAM-1 0, D2 PAM-2 -6, D2 ag-1 1 and D2 ag-2 -2.
For COc1ccc(C(=O)Nc2c3c(nn2C(C)(C)C)CS(=O)(=O)C3)cc1OC the results were D2 antag 35*, D2 PAM-1 14, D2 PAM-2 -6, D2 ag-1 0 and D2 ag-2 -4.
`COc1ccc2nc3cc(Cl)ccc3c(Nc3cc(C(C)C)c(O)cc3C)c2c1` gave D2 antag 31*, D2 PAM-1 -24, D2 PAM-2 -10, D2 ag-1 -1 and D2 ag-2 10.
Screening Cc1ccc(NC(=O)Cn2ccsc2=N)cc1S(=O)(=O)N(C)C returned D2 antag 36*, D2 PAM-1 -24, D2 PAM-2 -15, D2 ag-1 0 and D2 ag-2 -3.
CCn1cc(-c2nnnn2-c2ccc(Cl)cc2)c(=O)c2ccccc21 was read as D2 antag -13, D2 PAM-1 38*, D2 PAM-2 5, D2 ag-1 0 and D2 ag-2 1.
`CN1C(C(=O)NCCc2cccs2)CC2Cn3c(nc4cc(Cl)c(Cl)cc43)C21` (stereo not given) gave D2 antag 48*, D2 PAM-1 0, D2 PAM-2 -17, D2 ag-1 1 and D2 ag-2 3.
For O=C(O)c1cc2cc(S(=O)(=O)O)ccc2cc1O the results were D2 PAM-2 11 and D2 ag-2 0.
`CCOC(=O)c1cccc(NC(=O)CNS(=O)(=O)c2cccs2)c1` gave D2 antag 10, D2 PAM-1 44*, D2 PAM-2 -4, D2 ag-1 0 and D2 ag-2 -3.
O=C(Nc1nc(-c2ccc(S(=O)(=O)N3CCOCC3)cc2)cs1)c1ccccc1 was read as D2 antag 1, D2 PAM-1 33*, D2 PAM-2 inconclusive, D2 ag-1 -1 and D2 ag-2 1.
Cc1ccc(NC(=O)CN2CCN(C(=O)c3ccco3)CC2)cc1S(=O)(=O)N(C)C was read as D2 PAM-2 30 and D2 ag-2 45*.
`O=C(NCCC1CCCCN1S(=O)(=O)c1ccc(Cl)cc1)C(=O)NCc1cccnc1` (stereo not given) gave D2 antag 7, D2 PAM-1 3, D2 PAM-2 -1, D2 ag-1 0 and D2 ag-2 -1.
Screening Cc1nn(C)c(C)c1S(=O)(=O)N1CCC(C(=O)NC2CCCCCC2)CC1 returned D2 antag 33*, D2 PAM-1 1, D2 PAM-2 -6, D2 ag-1 1 and D2 ag-2 0.
`O=C(Nc1cccc(S(=O)(=O)N2CCCCC2)c1)c1ccc(N2CCCC2=O)cc1` gave D2 antag 1, D2 PAM-1 51*, D2 PAM-2 -8, D2 ag-1 0 and D2 ag-2 -2.
Screening COc1ccc(-n2c(CCC(=O)O)ccc2-c2ccc(F)cc2)c(OC)c1 returned D2 antag 7, D2 PAM-1 32*, D2 PAM-2 -10, D2 ag-1 0 and D2 ag-2 1.
`COc1ccc(OC)c(CNC(=O)C2COc3ccccc3C2)c1` (stereo not given) gave D2 PAM-1 16 and D2 ag-1 1.
For CC(=O)c1sc(C(=O)O)c(-c2ccco2)c1-c1ccco1 the results were D2 antag -7, D2 PAM-1 -4, D2 PAM-2 -8, D2 ag-1 0 and D2 ag-2 0.
Screening CSC1=NSC2=NC(=O)/C(=C\c3cccs3)C(=N)N12 returned D2 antag 4, D2 PAM-1 -5, D2 PAM-2 1, D2 ag-1 0 and D2 ag-2 -4.
